Test results published in the supplement of paper PMC12494721.
Structures can show the parent of a compound that is named as a salt.

Test system: Klebsiella aerogenes DSM 30053
Assay: fold change of Histamine concentration vs plate DMSO controls (fold change (ratio)); higher = more amine produced, active = hit call of the paper (significant change in both replicates, either direction)
Conditions: incubation time: 27 h, anaerobic, 37 °C;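 for the amine columns active = adjusted P below 0.05 in both replicates with a change the same way and a mean fold change under 0.8 or over 1.25; inactive = the rest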
Outline: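 Each value is the fold change relative to DMSO-only wells on the same plate. Four gut bacterial strains were grown anaerobically in mGAM at 37 °C for 27 h in 80 µL wells, starting at OD 0.1 before a 1:1 dilution, with compounds at 20 µM final (sweeteners 50 µM). Whole cultures were extracted with cold acetonitrile/methanol containing 0.1% formic acid, centrifuged, and amines were quantified by LC–triple-quadrupole MS (dynamic MRM) against external calibration curves with within-batch drift correction. Values are means of 2 biological replicates.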

Row | SMILES | fold change of Histamine concentration
1 | O=C(O)c1cc(-c2ccc(F)cc2F)ccc1O [Diflunisal] (20 µM) | 1.02 (inactive)
2 | Fc1ccc([C@@H]2CCNC[C@H]2COc2ccc3c(c2)OCO3)cc1 [Paroxetine hydrochloride] (20 µM) | 1.05 (inactive)
3 | CCN(CC)CCOC(=O)C1(C2CCCCC2)CCCCC1 [Dicyclomine hydrochloride] (20 µM) | 1.01 (inactive)
4 | CN1[C@@H]2CC[C@H]1C[C@@H](OC(=O)c1c[nH]c3ccccc13)C2 [Tropisetron hydrochloride] (20 µM) | 0.94 (inactive)
5 | NC(=O)N1c2ccccc2CC(=O)c2ccccc21 [Oxcarbazepine] (20 µM) | 1.07 (inactive)
6 | N=C(NCCCCCCNC(=N)NC(=N)Nc1ccc(Cl)cc1)NC(=N)Nc1ccc(Cl)cc1 [Chlorhexidine] (20 µM) | 0.936 (inactive)
7 | CC(=O)Nc1ccccc1 [Acetanilide] (20 µM) | 1.01 (inactive)
8 | Nc1nc(N)nc(-c2cc(Cl)ccc2Cl)n1 [Irsogladine maleate] (20 µM) | 0.989 (inactive)
9 | Cc1ccsc1C(=CCCN1CCC[C@@H](C(=O)O)C1)c1sccc1C [Tiagabine hydrochloride] (20 µM) | 0.968 (inactive)
10 | CC(C)NCC(O)c1ccc(O)c(O)c1 (single isomer, unassigned; (-)) [(-) Isoproterenol hydrochloride] (20 µM) | 0.874 (inactive)
11 | CN(C)CCN(Cc1ccccc1)c1ccccn1 [Tripelennamine hydrochloride] (20 µM) | 0.957 (inactive)
